In the library only some 2.7% were active in any assay of this set; here they are far more common.
NRP1-CendR mod = alters CendR peptide binding to human NRP-1 | O14786 | FAM-RPARPAR peptide binding to NRP-1, fluorescence polarization | inhibition, % at 25 µM | actives 0.85% (n = 360,000);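 active = inhibition or corrected inhibition above about 18%, plus a signal ratio from 0.5 to 1.5, limit read from the data, passing the limit was not always enough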
F508del corr = correctors of CFTR F508del function in bronchial epithelial cells | CFBE cells, YFP halide quenching; stimulated with forskolin plus potentiator P3; % fluorescence drop versus neutral controls | activity (quench increase), % at 7.58 µM | actives 0.36% (n = 350,000);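 active = mean added fluorescence quench of at least 8% versus neutral control, with both replicates also reaching 8%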;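 note: cells transiently co-express mutant CFTR-F508del with the halide-sensitive YFP; corrector assay measuring rescue of mutant channel to the surface after 24 h compound exposure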
SKN-1 block = C. elegans SKN-1 inhibition. C. elegans VP596 Pgst-4::GFP/RFP ratio, acrylamide-induced, 24 h. inhibition, % at 21.8 µM. actives 0.49% (n = 360,000);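 active = interference check ratio from 0.5 to 1.5 plus GFP to RFP signal ratio inhibition reaching or exceeding a fixed threshold, cut at about 30% in these data, passing the limit was not always enough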
MPTP inh = inhibitors of mitochondrial permeability transition pore. AID 602449. actives 1.4% (n = 360,000). inhibition, % at 10 µM. isolated mouse mitochondria, Ca2+ swelling absorbance, 30 min;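 active = inhibition of 50% or more, scaled per plate between neutral and stimulator controls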;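 note: 0% = DMSO wells given calcium and 100% = 1 mM EGTA wells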
ATG4B inhibitor = inhibitors of human ATG4B cysteine protease; Q9Y4P1; actives 0.51% (n = 340,000); inhibition, % at 8.33 µM; ATG4B cleavage of LC3-PLA2, NBD-HPC fluorescence, 1 h; in the data active = inhibition above about 40%
Target sequence (Q9Y4P1 whole entry, looked up): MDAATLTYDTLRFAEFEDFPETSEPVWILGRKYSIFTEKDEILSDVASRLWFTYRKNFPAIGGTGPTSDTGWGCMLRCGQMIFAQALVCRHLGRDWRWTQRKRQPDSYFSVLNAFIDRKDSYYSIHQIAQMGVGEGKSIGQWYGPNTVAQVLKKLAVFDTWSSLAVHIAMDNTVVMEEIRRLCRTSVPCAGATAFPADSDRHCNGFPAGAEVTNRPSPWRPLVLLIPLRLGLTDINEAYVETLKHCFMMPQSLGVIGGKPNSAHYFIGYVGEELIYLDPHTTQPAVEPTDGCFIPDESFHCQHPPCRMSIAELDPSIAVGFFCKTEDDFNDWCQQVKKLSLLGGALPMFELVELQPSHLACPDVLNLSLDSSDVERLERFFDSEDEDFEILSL
Rh123 counter = Rhodamine 123 counter-screen of mitochondrial pore hits | shares compounds with MPTP inh | isolated mitochondria, membrane potential, Rhodamine 123 fluorescence | inhibition, % at 10 µM | actives 78% (n = 5,000); in the data active = inhibition above about 22%;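 note: 0% = DMSO vehicle and 100% = positive control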
MPTP swell DR = MPTP inhibition, dose response swelling confirmation | isolated mitochondria swelling, absorbance | AID 651561 | IC50, µM | actives 58% (n = 780) | shares compounds with MPTP inh; in the data active = IC50 below about 20 µM
MPTP cs DR = active in counter-screen for permeability transition pore inhibitors. shares compounds with MPTP inh. isolated mitochondria counterscreen, fluorescence read-out. IC50, µM. actives 49% (n = 780); in the data active = IC50 below about 80 µM
An asterisk follows results filed as active.

For O=C(Nc1cccnc1)Nc1cccc([N+](=O)[O-])c1 the results were NRP1-CendR mod 2, F508del corr -2, SKN-1 block 2, MPTP inh 62*, ATG4B inhibitor -4 and Rh123 counter 89*.
Screening COc1ccc(NC(=O)N(C)C[C@H]2Oc3c(NC(=O)c4cc(C)nn4C)cccc3C(=O)N([C@@H](C)CO)C[C@H]2C)cc1 returned F508del corr -1.
`Cc1ccc2c(c1)c1c3n2CCCNC3CCC1` (stereo not given) gave NRP1-CendR mod 2, SKN-1 block 7, MPTP inh -5 and ATG4B inhibitor 4.
`CC(C)(C)c1ccc(C(=O)c2c[nH]c(C(=O)NCC3CCCO3)c2)cc1` (stereo not given) gave NRP1-CendR mod 7, SKN-1 block 4, MPTP inh 70*, ATG4B inhibitor 4, Rh123 counter 12, MPTP swell DR inactive and MPTP cs DR 27*.
Screening Cc1noc(C)c1NC(=O)N(C)C[C@H]1OCCCC[C@H](C)Oc2ccc(NS(=O)(=O)c3cn(C)cn3)cc2C(=O)N([C@@H](C)CO)C[C@H]1C returned F508del corr -2.
`COc1ccc2[nH]c3c(NCCC4=CCCCC4)ncnc3c2c1` gave NRP1-CendR mod 2, F508del corr -2, SKN-1 block 21, MPTP inh 94*, ATG4B inhibitor 24 and Rh123 counter 93*.
O=[N+]([O-])c1cccc(-c2nc(-c3cccs3)c(-c3cccs3)[nH]2)c1 was read as NRP1-CendR mod -10, SKN-1 block -2, MPTP inh 104*, ATG4B inhibitor -2 and Rh123 counter 53*.
FC(F)(F)c1cc(CCN2CCNC[C@@H]2Cc2ccccc2)cc(C(F)(F)F)c1 was read as NRP1-CendR mod -6, F508del corr 2, SKN-1 block 4, MPTP inh 92*, ATG4B inhibitor 6 and Rh123 counter -22.
`COc1cccc(C(=O)OCC(=O)NC23CC4CC(CC(C4)C2)C3)c1` gave NRP1-CendR mod 8, F508del corr 1, SKN-1 block 5, MPTP inh 0 and ATG4B inhibitor -9.
`COc1ccc(NC(=O)/C(C#N)=C\c2ccc(Br)o2)cc1` gave NRP1-CendR mod 1, F508del corr 0, SKN-1 block 6, MPTP inh 2 and ATG4B inhibitor 6.
`O=c1c2ccccc2sc2ccc(Cl)cc12` gave NRP1-CendR mod 1, SKN-1 block 32, MPTP inh 1 and ATG4B inhibitor 8.
CC(C)Cn1c(/C=N/Nc2nc3ccccc3[nH]2)nc2ccccc21 was read as NRP1-CendR mod -59, F508del corr -1, SKN-1 block 16, MPTP inh 100*, ATG4B inhibitor 24 and Rh123 counter 74*.
`O=C(Nc1ccccc1)N1CC(=O)N2[C@H](CO)[C@@H](c3ccc(C#CC4CC4)cc3)[C@@H]2C1` gave F508del corr 1.
`COc1ccc(-c2[nH]c(-c3ccc4c(c3)OCO4)nc2-c2ccccc2)cc1` gave NRP1-CendR mod 18, SKN-1 block 22, MPTP inh 95*, ATG4B inhibitor 23 and Rh123 counter 70*.
Screening COc1ccc(Cl)cc1NC(=O)c1[nH]c(C)c(C(C)=O)c1C returned NRP1-CendR mod 2, F508del corr 3, SKN-1 block 17, MPTP inh 0 and ATG4B inhibitor -2.
For N#C[C@H]1[C@H](c2ccc(-c3cccnc3)cc2)[C@H](CO)N1C(=O)C1CCC1 the results were F508del corr -2.
`O=C(NCc1cccs1)c1cccnc1C(=O)O` gave NRP1-CendR mod -1, SKN-1 block 2, MPTP inh 0 and ATG4B inhibitor 6.
For O=C(NC1CCCCCCC1)c1cc(COc2ccc3ncccc3c2)on1 the results were NRP1-CendR mod 1, F508del corr 0, SKN-1 block -5, MPTP inh 102*, ATG4B inhibitor 18 and Rh123 counter 99*.
Screening CCC(C)[C@H]1CN=C(N)N1CCc1cccc2ccccc12 (stereo not given in full) returned NRP1-CendR mod 10, F508del corr 0, SKN-1 block -7, MPTP inh 90*, ATG4B inhibitor 0, Rh123 counter 0, MPTP swell DR 6.5* and MPTP cs DR 30*.
`CCOC(=O)c1sc(NC(=O)c2cccc(S(=O)(=O)N3CCc4ccccc43)c2)c(C#N)c1C` gave NRP1-CendR mod -9, F508del corr 3, SKN-1 block 2, MPTP inh 91*, ATG4B inhibitor 3 and Rh123 counter 86*.
`COc1ccc(C(=O)COC(=O)c2ccccc2NS(=O)(=O)c2ccc(O)c([N+](=O)[O-])c2)cc1` gave NRP1-CendR mod 17, F508del corr -1, SKN-1 block 10, MPTP inh 71*, ATG4B inhibitor 23 and Rh123 counter 51*.
Screening O=C(Nc1cccc(Cl)c1)Nc1cc(S(=O)(=O)N2CCCCC2)ccc1Cl returned NRP1-CendR mod 3, F508del corr 1, SKN-1 block -3, MPTP inh 84*, ATG4B inhibitor 1 and Rh123 counter 63*.
For CCN1CCN(c2ccc(S(=O)(=O)N3CCCCC3)cc2NC(=O)/C=C/c2ccc(F)cc2)CC1 the results were NRP1-CendR mod -2, F508del corr -4, SKN-1 block 11, MPTP inh 78*, ATG4B inhibitor 2, Rh123 counter -18 and MPTP swell DR inactive.
Screening CC(C)C[C@H](NC(=O)OC(C)(C)C)c1nnc(SCC(=O)Nc2ccc(Br)cc2)o1 returned NRP1-CendR mod -6, SKN-1 block -10, MPTP inh 66*, ATG4B inhibitor -4 and Rh123 counter 70*.
For CN(C)CC#Cc1ccc([C@@H]2[C@@H](CO)N3C(=O)CN(C(=O)c4ccccc4)C[C@@H]23)cc1 the results were F508del corr -2.
Screening CC(C)CC#Cc1ccc([C@@H]2[C@H]3CN(C(=O)Nc4ccc(F)cc4)CC(=O)N3[C@H]2CO)cc1 returned F508del corr -1.
`O=C(NNC(=S)NC1CCCCC1)c1sc2ccccc2c1Cl` gave NRP1-CendR mod 0, SKN-1 block 10, MPTP inh 88*, ATG4B inhibitor 37 and Rh123 counter 79*.
`COc1cccc(Nc2nc(N)nc(-c3oc4ccccc4c3C)n2)c1` gave NRP1-CendR mod 0, SKN-1 block 3, MPTP inh 1 and ATG4B inhibitor -3.
O=C(Nc1ccc(Cl)c(Cl)c1)Nc1cc(S(=O)(=O)N2CCOCC2)ccc1N1CCCC1 was read as NRP1-CendR mod 8, SKN-1 block 19, MPTP inh 94*, ATG4B inhibitor 30 and Rh123 counter 68*.
Screening CC(C)(C)c1ccc(-c2n[nH]c(=S)n2Cc2ccccc2)cc1 returned NRP1-CendR mod 7, F508del corr -1, SKN-1 block 8, MPTP inh 3 and ATG4B inhibitor 5.
